Screens (PubChem)
Pf growth 48h = inhibits P. falciparum growth in the first generation, 48 h | actives 5.9% (n = 310,000) | AID 504832 | P. falciparum luciferase growth in erythrocytes, 48 h | Potency, µM (series often up to 28.7 µM), hits mostly inhibitors
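First compound was added to culture medium, then infected red cells at 0.1% parasitemia and 2% hematocrit (final). After incubation at 37 C under 5% CO2, luciferase detection reagent was dispensed and light output recorded.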
AMA1-RON2 inh = AMA1-RON2 (P. falciparum) interaction inhibition. actives 0.2% (n = 360,000). Potency, µM (series often up to 58.2 µM), actives largely listed as inhibitors. AID 720542. AlphaScreen AMA1-biotinylated RON2 peptide binding; further: nearly all actives have a fitted effect of over 45% in size
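AMA1 (3D7) with his tag at 25 nM final met compounds first, then biotinylated RON2 peptide at 25 nM; detection used donor plus acceptor beads, 10 µg/mL apiece, read by AlphaScreen after 30 min at room temperature.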
AmpC inh no detg = blocks E. coli AmpC beta-lactamase in detergent-free assay | AmpC nitrocefin hydrolysis, absorbance 480 nm, 0.0001% Triton | Potency, µM (series often up to 57.1 µM), hits mostly inhibitors | actives 0.52% (n = 330,000); further: nearly all actives have a fitted effect of over 20% in size
Target sequence (P00811 whole entry, looked up): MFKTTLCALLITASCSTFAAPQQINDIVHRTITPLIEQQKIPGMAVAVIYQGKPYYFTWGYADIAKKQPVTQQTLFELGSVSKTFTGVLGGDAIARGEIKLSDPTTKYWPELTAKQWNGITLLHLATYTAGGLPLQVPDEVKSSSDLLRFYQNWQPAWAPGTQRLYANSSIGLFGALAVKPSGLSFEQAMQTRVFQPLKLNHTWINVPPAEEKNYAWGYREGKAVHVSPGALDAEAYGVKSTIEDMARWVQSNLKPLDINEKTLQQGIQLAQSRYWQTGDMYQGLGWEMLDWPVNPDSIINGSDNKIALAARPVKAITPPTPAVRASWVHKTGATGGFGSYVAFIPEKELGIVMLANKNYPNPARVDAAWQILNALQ
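AmpC (5.3 nM in the dispensed reagent) in 20 mM phosphate pH 7.0 with 0.01% (detergent screen) or 0.0001% Triton X-100 was preincubated with compounds for 15 min at room temperature. Nitrocefin was then added from an 800 uM solution, and hydrolysis was followed at 480 nm.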
HCV inhibitor = inhibitors of hepatitis C virus infection. Huh7.5.1 HCVcc-Cre infection, luciferase reporter, 44 h. Potency, µM (doses to about 41.8 µM), actives largely listed as inhibitors. actives 3.4% (n = 340,000). AID 651820
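Seed cells (1,000/well) for 4 h; treat with compound and infect with HCVcc-Cre, moi about 0.5. Incubate 44 h, then detect luciferase activity.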
AmpC inh detg = AmpC beta-lactamase inhibition with detergent present; AmpC hydrolysis of nitrocefin, absorbance 480 nm, 0.01% Triton; AID 485294; Potency, µM (series often up to 114 µM), most hits filed as inhibitors; P00811; actives 0.041% (n = 370,000); further: nearly all actives have a fitted effect of over 25% in size
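20 mM phosphate pH 7.0 + 0.01% (detergent screen) or 0.0001% Triton X-100; 5.3 nM AmpC reagent; cpd preinc 15 min RT; nitrocefin (800 uM stock) to start; A480 q20 s × 4 min; Activity was normalised to no-enzyme and no-compound control wells.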
Pf growth 96h = P. falciparum growth inhibition at 96 hour, primary screen for plastid delayed-death inhibitors | P. falciparum luciferase reporter growth, 96 h | Potency, µM (highest dose often 28.7 µM), usual class: inhibitors | actives 6.9% (n = 320,000) | AID 504834
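Two-generation exposure (96 h) targets delayed-death phenotype. Reporter parasites carrying integrated firefly luciferase, in red cells at 2% hematocrit and 0.05% parasitemia final, kept at 37 C, 5% CO2; luminescence loss indicates inhibition.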
Hits are given with their value; i = inactive; ? = inconclusive; nt = not tested or not shown; [ ] = another dose, or the depositor's remark. Most compounds without a hit are left out; they make up all but 11% or so of the library. The call rests on the fitted dose curve; in most records, active means well fitted curve in the direction sought with a large enough effect; inconclusive means small, poorly fitted or top-dose-only effect, or another doubt; inactive means no such curve, though single readings can be large; an effect the other way counts as inactive or inconclusive.

SMILES	Pf growth 48h	AMA1-RON2 inh	AmpC inh no detg	HCV inhibitor	AmpC inh detg	Pf growth 96h
Cc1nn(-c2ccccc2)c2nc(N)c(C#N)c(-c3ccc(C(C)(C)C)cc3)c12	?	i	i	i	i	4.7µM
O=C(Nc1ccn(Cc2c(F)c(F)cc(F)c2F)n1)c1ccc(COc2ccc(Cl)cc2Cl)o1	nt	i	i	13µM	i	?
Nc1nc(N)c(N=Nc2ccc(S(N)(=O)=O)cc2)c(=O)[nH]1	i	i	i	i	i	i
CCOc1cccc(/C=C/c2ccc3cccc(O)c3n2)c1OC	?	i	i	?	i	?
COc1ccc(C2=NN(C(=O)c3ccco3)C(c3cc4ccccc4nc3Cl)C2)cc1 (centres undefined)	i	i	i	i	i	i
Cc1ccc2nc(/C(C#N)=C\c3cc(C)n(-c4cccc([N+](=O)[O-])c4)c3C)[nH]c2c1	nt	i	i	2.2µM	i	3.3µM
CCOC(=O)[C@H]1[C@H]2COc3ccc(C)cc3[C@@H]2N2C(=O)c3cc(OC)c(OC)cc3NC(=O)[C@@]12C	12µM	i	i	?	i	?
CCOc1ccc(C(=O)OCC(=O)N(Cc2ccccc2)Cc2ccccc2)cc1OC	12µM	i[11.6 µM]	i	i	i	?
CCOC(=O)N1CCN(S(=O)(=O)c2ccc(C(=O)NNc3nc4ccc(Cl)cc4s3)cc2)CC1	i	i	?	7.1µM	?	?
O=C(Nc1ccc(N2CCOCC2)cc1N1CCOCC1)c1ccc(Cl)cc1	i	i	i	?	i	?
O=S(=O)(c1ccc(SCc2ccc(Br)cc2)nc1)N1CCCCC1	?	i	i	i	i	i
O=C(COc1ccc([N+](=O)[O-])cc1)Nc1ccc(N2CCN(C(=O)c3ccco3)CC2)cc1	i	i	i	11.2µM	i	5.22µM
N#Cc1cc(O)c(-n2nnc3ccccc32)cc1C#N	i	i	i	i	i	i
COc1cc(CCCN2C(N)=NC[C@@H]2Cc2ccccc2)cc(OC)c1OC	9.3µM	i	i	i	i	9.3µM
Cc1noc(C)c1S(=O)(=O)Nc1ccc(C(=O)Nc2ccc(C(C)C)cc2)cc1	nt	nt	nt	nt	i	nt
CCOC(=O)c1oc2ccc(S(=O)(=O)n3nc(-c4cc(OCC)c(OCC)c(OCC)c4)cc3N)cc2c1C	nt	nt	nt	nt	i	nt
CCCC1=[N+](CC(=O)c2ccccc2)CCn2c(C)ccc21	?	i	i	?	i	i
Cc1cccc(N=Cc2[nH]c3ccc(Br)c(Cl)c3c2O)c1	15µM	i[11.6 µM]	i	i	i	i
O=C(N/N=C/c1ccc2c(c1)OCO2)c1ccc(COc2cccc3cccnc23)cc1	?	i	i[2.29 µM]	13µM	?	?
C#CCOCCOCCOCCNc1nc(N2CCN(C(=O)[C@H]([C@@H](C)CC)n3cc(CCCN=C(N)N)nn3)CC2)nc(N2CCN(C(=O)[C@H]([C@@H](C)CC)n3cc(CCCN=C(N)N)nn3)CC2)n1	?	nt	i	i[8.37 µM]	?	0.93µM
COc1ccc2c(C)c(CCC(=O)NCCc3ccc(OC)c(OC)c3)c(=O)oc2c1	nt	nt	nt	nt	i	nt
Cc1ccc2nc(-c3ccc(Cl)cc3)cc(C(=O)OCC(=O)c3ccccc3)c2c1	nt	nt	nt	nt	i	nt
O=C(/C=C/c1cn(-c2ccccc2)nc1-c1cccnc1)N1CCCC1	?	i	i[11.4 µM]	i	i	?
Cc1ccc(S(=O)(=O)N2CCN(C(=O)CCc3c[nH]c4ccccc34)CC2)c(C)c1	?	i	i	i	i	7.4µM
CC(=O)c1ccc(N2C(=O)[C@@H]3C(C(=O)CCN4C(=O)c5ccccc5C4=O)=NN[C@@H]3C2=O)cc1	i	i	i	i	i	2.3µM
SMILES	Pf growth 48h	AMA1-RON2 inh	AmpC inh no detg	HCV inhibitor	AmpC inh detg	Pf growth 96h
CN1CCc2cc(O)cc3c2[C@H]1Cc1ccc(O)c(O)c1-3	nt	10µM	nt	i	nt	nt
C=C1C(=O)[C@]23C[C@H]1CCC2[C@]1(C)CCC[C@@](C)(C(=O)O)C1C[C@@H]3O (some centres undefined)	nt	i	nt	nt	nt	nt
Cc1cc(N2CCC(C(=O)NC3CC3)CC2)nc(-c2ccccc2)n1	3.7µM	i	i	i	?	?
O=C(NCC1CCCO1)c1c[nH]c2ccc(S(=O)(=O)Nc3cccc(C(F)(F)F)c3)cc2c1=O (centres undefined)	nt	nt	nt	nt	i	nt
O=C(c1ccc(-c2ccccc2)cc1)N1CCN(c2ccccc2F)CC1	i	i	i	i	?	i
Cc1ccc(NC(=O)c2c(C)oc3ncn(C)c(=O)c23)cc1F	nt	nt	nt	nt	i	nt
Cc1ccc(NC(=O)C2CCCN(S(=O)(=O)c3ccc(C)cc3)C2)cc1 (centres undefined)	nt	nt	nt	nt	i	nt
Cc1ccccc1-c1nc(C(=O)NCC2CCCO2)cc2c1[nH]c1ccccc12 (centres undefined)	?	i	i	?	?	12µM
COc1ccccc1CNC(=O)CN1C(=O)CSc2ccc(S(=O)(=O)N3CCCCC3)cc21	nt	nt	nt	nt	i	nt
Cc1cc(C(F)(F)F)c2c(C)nn(-c3ccccc3)c2n1	nt	i	nt	i	nt	nt
O=c1c(Cc2ccc(F)cc2)c(O)ccn1Cc1cccc(Cl)c1	11.7µM	i	i	i	i	13.1µM
COc1ccccc1N(CC(=O)NCCSCc1ccccc1)S(=O)(=O)c1ccc(C)cc1	?	i	i	25µM	i	2.6µM
Cc1ccccc1NC(=S)NCCSc1ccc(Cl)cc1	i	i	i	?	i	i
CC1CCN(C(=O)CCCOc2cc(=O)n(C)c3ccccc23)CC1	i	i	i	?	i	i
C/C(CC(=O)Nc1ccc(Cl)c(C(F)(F)F)c1)=N\NC(=O)c1ccccc1O	?	i	?	i	i	?
Cc1cc(C)c2sc(NC(=O)c3ccc(S(=O)(=O)N4CCOCC4)cc3)nc2c1	nt	nt	nt	nt	i	nt
O=C1C2CC=C(Cl)CC2C(=O)N1CCN1CCOCC1 (centres undefined)	nt	i	i	i	?	i
COc1ccc(CCNC(=O)C(=O)NCC2OCCN2S(=O)(=O)c2ccc(Cl)cc2)cc1OC (centres undefined)	?	i	i	8.91µM	i	i
CCOC(=O)c1sc(=S)n(-c2ccc(OC)cc2)c1C	13µM	i	i	i	i	?
NS(=O)(=O)c1ccc(NC(=O)COc2ccc(C(=O)c3ccc(F)cc3)cc2)cc1	?	i	i	14µM	i	?
CC(C)N1CCc2c(sc(NC(=O)c3ccc(S(=O)(=O)N(C)C4CCCCC4)cc3)c2C(N)=O)C1	nt	nt	nt	nt	i	nt
CN(C)CCCN(C(=O)c1cc(-c2cccs2)nc2ccccc12)c1nc2c(F)cccc2s1	?	i	i	i	i	?
COc1cccc(CNC(=O)CSc2ccc(-c3sc(-c4ccccc4)nc3C)nn2)c1	nt	nt	nt	nt	i	nt
CC(C)c1ccc(/C=C(\C#N)c2nc(-c3ccc(O)cc3)cs2)cc1	nt	nt	nt	nt	i	nt
COc1cc2ccccc2cc1C(=O)N(CCN(C)C)c1nc2ccc(C)cc2s1	?	i	i	6.3µM	i	i
SMILES	Pf growth 48h	AMA1-RON2 inh	AmpC inh no detg	HCV inhibitor	AmpC inh detg	Pf growth 96h
CC(C)(C)C(=O)Nc1nc2c(c(=O)[nH]1)CCCC2	9.3µM	i	i	i	?	i
O=C(NNC(=O)c1cccnc1SCc1cccc([N+](=O)[O-])c1)c1ccc(F)cc1	i	i	i	?	i	i
c1ccc(C[C@H]2CN=C(Nc3ccccc3)N2CCCC2CCCC2)cc1	?	i	i	i	i	?
CCOc1ccccc1N(CC)C(=O)Cn1ncc2c([nH]c3ccccc32)c1=O	nt	nt	nt	nt	i	nt
CC(C)CNC(=O)c1ccccc1NC(=O)c1ccc(CN2CCOCC2)cc1	8.28µM	i	i	?	i	i
Cc1cc(C(=O)NCCc2ccc(Cl)cc2)c2c(C)nn(-c3cccc(F)c3)c2n1	nt	nt	nt	nt	i	nt
O=C(CCCn1c(=O)c2ccccc2n(CC(=O)NCc2ccco2)c1=O)NCc1ccco1	i	i	i	i	?	i
CC(C)n1nccc1N(Cc1ccc(Br)cc1)S(=O)(=O)c1ccccc1	13.1µM	i	i	i	i	5.22µM
Oc1ccc(Nc2ncnc3scc(-c4ccccc4)c23)cc1	i	i	i	8.9µM	i	i
CN1CCN(C2=Nc3cc(Cl)ccc3Nc3ccccc32)CC1	17µM	i	i	i[8.37 µM]	i	?
COc1cccc(-c2c(C#N)c(N)nc3c2c(C)nn3-c2ccccc2)c1O	0.37µM	i	i	?	i	0.52µM
